Several values for one entry are separate records, joined by “and”; a condition that tells them apart may be missing. Equal values may be shown once. Records with an inconclusive call do not appear. A structure can be active in one record and inactive in another. Activity calls are given as the source filed them. The calls were made as follows, unless noted: active = hit-call score of the fitted dose curve at least 0.9, where 1 is the maximum; inactive = score below 0.9.
System: not listed separately
Test: CCTE_Deisenroth_AIME_96WELL_CTox_Inactive: Cytotoxicity Assessment (CTOX) in CCTE's 96-well Estrogen Receptor Transactivation Assay without AIME metabolic competence (metabolism negative), Deisenroth Lab (AID 2284029; active = hit-call score of the fitted dose curve at least 0.9, where 1 is the maximum)
Method in brief: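 Chemicals (10-point series, 0.002-200 uM) were incubated 2 h with alginate-water microspheres lacking S9. The conditioned medium was then transferred onto VM7Luc4E2 cells for 24 h. Viability was measured by protease-substrate cleavage to a fluorescent probe, with loss of signal fitted bidirectionally; n≥4 experimental replicates.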
For COc1ccc(C(c2ccc(OC)cc2)C(Cl)(Cl)Cl)cc1, the AC50 was 72.4 µM (active). In the case of CCCCC(CC)COC(=O)c1ccccc1C(=O)OCC(CC)CCCC (configuration not stated), the outcome is reported as “inactive”. In the case of Oc1ccccc1-c1ccccc1, the outcome is reported as “inactive”.

Molecular target: Estrogen receptor (Homo sapiens) (UniProt P03372)
Sequence (P03372 whole entry, looked up): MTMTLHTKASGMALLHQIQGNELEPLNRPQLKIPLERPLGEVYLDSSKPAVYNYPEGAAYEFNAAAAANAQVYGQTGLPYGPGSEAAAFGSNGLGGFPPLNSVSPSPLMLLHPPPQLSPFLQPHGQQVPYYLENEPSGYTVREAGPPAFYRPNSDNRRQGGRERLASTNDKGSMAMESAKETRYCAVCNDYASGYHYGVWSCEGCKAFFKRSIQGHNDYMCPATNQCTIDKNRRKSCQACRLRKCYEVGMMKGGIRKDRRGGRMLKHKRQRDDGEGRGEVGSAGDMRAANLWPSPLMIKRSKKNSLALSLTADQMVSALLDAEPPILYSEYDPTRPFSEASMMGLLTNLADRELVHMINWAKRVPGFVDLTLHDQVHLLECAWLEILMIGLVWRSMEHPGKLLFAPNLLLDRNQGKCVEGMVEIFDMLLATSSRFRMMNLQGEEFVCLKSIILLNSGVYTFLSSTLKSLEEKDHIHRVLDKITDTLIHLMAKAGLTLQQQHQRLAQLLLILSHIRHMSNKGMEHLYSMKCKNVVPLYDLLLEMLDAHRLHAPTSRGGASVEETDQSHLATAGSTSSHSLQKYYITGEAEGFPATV
Test: CCTE_Deisenroth_AIME_384WELL_LUC_Active: CCTE's 384-well Estrogen Receptor Transactivation Assay with AIME metabolic competence (ERTA luciferase; metabolism positive), Deisenroth Lab (AID 2284030; active = hit-call score of the fitted dose curve at least 0.9, where 1 is the maximum)
Method in brief: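 Estrogenic luciferase signal in VM7Luc4E2 cells is measured at 24 hour, after chemicals have been preconditioned 2 hours with PB/BNF-induced rat hepatic S9 in alginate. Gain of signal is fitted relative to 17beta-estradiol, across 0.002 - 200 uM.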
With CCON=C(CC)C1=C(O)CC(c2c(C)cc(C)cc2C)CC1=O (configuration not stated) the outcome was “inactive”. For O=C(O)c1nc(Cl)ccc1Cl, the outcome was “inactive”. With COc1cnc(OC)n2nc(NS(=O)(=O)c3c(OCC(F)F)cccc3C(F)(F)F)nc12 the AC50 was 21.2 µM (active). For C=CC1(C)OC(=O)N(c2cc(Cl)cc(Cl)c2)C1=O (configuration not stated), the outcome was “inactive”. For CC1=C(C(=O)Nc2ccccc2)SCCO1, the outcome was “inactive”. In the case of COC(=O)N(OC)c1ccccc1COc1ccn(-c2ccc(Cl)cc2)n1, the outcome is reported as “inactive”. In the case of COP(N)(=O)SC (configuration not stated), the outcome is reported as “inactive”. For O=C(O)COc1nc(Cl)c(Cl)cc1Cl, the outcome was “inactive”. In the case of CC(Oc1ccc(Cl)cc1Cl)C(=O)O (configuration not stated), the outcome is reported as “inactive”. In the case of Oc1ccccc1-c1ccccc1, the AC50 is reported as 57.9 µM (active). In the case of Cc1c(F)c(F)c(COC(=O)C2C(/C=C(\Cl)C(F)(F)F)C2(C)C)c(F)c1F (configuration not stated), the outcome is reported as “inactive”.

System: not listed separately
Test: CCTE_Shafer_MEA_dev_firing_rate_mean: CCTE's Neural Network Formation Assay for Mean Firing Rate, Shafer Lab (AID 2284031);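 also: AUC of well mean spike rate recorded on DIV 5 7 9 and 12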;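 as to AC50: curve fitted for loss of firing so AC50 reflects decreased mean firing rate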
Method in brief: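 Developing rat cortical networks on MEA plates undergo 12-day compound exposure. Firing frequency, averaged across active electrodes, is integrated as area under the curve over four recording days, referenced to DMSO.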
For CN(C)C(=S)SSC(=S)N(C)C, the AC50 was 7.36 nM (active). In the case of CCCCOC(=O)c1ccccc1C(=O)OCCCC, the outcome is reported as “inactive”. In the case of CCNc1nc(Cl)nc(NC(C)C)n1, the outcome is reported as “inactive”. With C=CCC1=C(C)C(OC(=O)C2C(C=C(C)C)C2(C)C)CC1=O (configuration not stated) the outcome was “inactive”. With C=CC1(C)OC(=O)N(c2cc(Cl)cc(Cl)c2)C1=O (configuration not stated) the outcome was “inactive”. With CCCCNC(=O)n1c(NC(=O)OC)nc2ccccc21 the outcome was “inactive”. For COc1ccc(C(c2ccc(OC)cc2)C(Cl)(Cl)Cl)cc1, the outcome was “inactive”. With COC(=O)N(OC)c1ccccc1COc1ccn(-c2ccc(Cl)cc2)n1 the AC50 was 79.6 nM (active) and the outcome was “inactive”. In the case of CCOc1cc(Oc2ccc(C(F)(F)F)cc2Cl)ccc1[N+](=O)[O-], the AC50 is reported as 12800 nM (active). For CO/C=C(/C(=O)OC)c1ccccc1Oc1cc(Oc2ccccc2C#N)ncn1, the AC50 was 925 nM (active) and 1.71 µM (active). In the case of COP(N)(=O)SC (configuration not stated), the outcome is reported as “inactive”. For Cc1ccc(-c2c(Cl)nc(C#N)n2S(=O)(=O)N(C)C)cc1, the AC50 was 18000 nM (active). In the case of CC(C)(C)c1ccc(CSc2cnn(C(C)(C)C)c(=O)c2Cl)cc1, the AC50 is reported as 4.92 nM (active). With COP(=S)(OC)Oc1nc(Cl)c(Cl)cc1Cl the outcome was “inactive”. For CCCCNC(=O)OCC#CI, the AC50 was 3.81 µM (active) and 2.25 µM (active). With CCCCC(CC)COC(=O)c1ccccc1C(=O)OCC(CC)CCCC (configuration not stated) the AC50 was 2.98 µM (active) and 3.04 µM (active) and the outcome was “inactive”. With C=CCC1=C(C)[C@@H](OC(=O)[C@@H]2[C@@H](C=C(C)C)C2(C)C)CC1=O the outcome was “inactive”. In the case of N#Cc1nn(-c2c(Cl)cc(C(F)(F)F)cc2Cl)c(N)c1S(=O)C(F)(F)F (configuration not stated), the outcome is reported as “inactive”. With Cc1c(F)c(F)c(COC(=O)C2C(/C=C(\Cl)C(F)(F)F)C2(C)C)c(F)c1F (configuration not stated) the AC50 was 598 nM (active). With CNC(=O)ON=CC(C)(C)SC the outcome was “inactive”. For CCOC(=O)CC(SP(=S)(OC)OC)C(=O)OCC (configuration not stated), the outcome was “inactive”.

From PubChem BioAssay (EPA / NIEHS)
